The results in this text go back to PubChem BioAssay (NCI).

This is part of a sample that, as a whole, favours compounds with a hit. Of some 83,000 tested, about 20% had one in any assay.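 Note: values are percent growth. 100 is the growth of untreated cells, values between 100 and 0 indicate rising inhibition; between -100 and 0 indicates cell death.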 Unmarked numbers belong to inactive results. The source made the active and inactive calls.

This test relates to NCI-H322M lung. Nature of the test: NCI-60 one-dose screen, 48 h (100 = growth as untreated, 0 = no growth, -100 = all killed). The conditions noted are these: 10 µM unless noted. The protocol: Growth inhibition of the NCI-H322M human Non-Small Cell Lung tumor cell line is measured as a screen for anti-cancer activity. Cells are grown in 96 well plates and exposed to the test compound for 48 hours. Compounds are tested at a single concentration, which is 10^-5 M for most compounds. The reported endpoint is percent growth (GI% or GIPRCNT), where numbers from 0 - 100% represent growth inhibition, and numbers from -100% - 0 represent cell death. For example, a value of 40 represents 60% growth inhibition. A value of 0 means no net growth occurred over the course of the experiment. A value of -40 indicates 40% of cells at the beginning of the experiment died by the end of the experiment. A value of -100 means all cells are dead at the end of the experiment.
NCI-60 Human Tumor Cell Lines Screen was performed using the standard one-dose NCI protocol, which is described in more detail at https://dtp.cancer.gov/discovery_development/nci-60/default.htm.
Compounds with GIPRCNT values below 10 were considered active. Activity score was based on GIPRCNT using the following formula: […]
Score is 0 for GIPRCNT values of 100 or above, 50 for GIPRCNT values of 0, and 100 for GIPRCNT values of -100.
Take `COC1=CC(c2ccc[nH]2)=N/C1=C\c1[nH]c(C)c(C(=O)OCc2ccccc2)c1C`: the growth was -11% (active).

In the case of `Cn1c(=O)c2[nH]c(N/N=C/c3ccccc3Br)nc2n(C)c1=O`, the growth was 95.5%.

On to `C=C1C(=O)O[C@H]2[C@H]1CC/C(COC(=O)NCc1ccc(Cn3c(=O)sn(CCI)c3=O)cc1)=C\CC[C@@]1(C)O[C@@H]21`, for which the growth was 96.4%.

As for `COc1cc(NC(C)CCCNC(C)C)c2ncccc2c1OC` (stereo not given), the growth is 99.7%.

Consider `CCOC(=O)c1c(NC(=O)c2ccc(C(C)C)cc2)sc2c(CN(C)C)c(O)ccc12`, for which the growth was 79.2%.

Consider `N#CC1=C(N)Oc2c(sc3c(Br)cccc23)C1c1ccc(F)cc1` (stereo not given), for which the growth is 41.3%.

Turning to `CCOC(=O)c1ccc2[nH]c(O)c(C(=Nc3ccc(N(C)C(=O)CN4CCN(C)CC4)cc3)c3ccccc3)c2c1`, the growth was 11.7%.

In the case of `CCOC(=O)c1nc(Nc2ccc(NC(=O)Nc3ccc(F)cc3)cc2)c2ccccc2n1`, the growth was 97%.

Consider `CC(C)(C)n1cc(-c2ccnc(NCCNS(=O)(=O)c3cccc4ccccc34)c2)c(-c2cccc(F)c2)n1`, for which the growth was 20.8%.

As to `O=C(Nc1cccnc1Nc1ccc(F)cc1)c1cn(Cc2cccc(Oc3ccccc3)c2)nn1`, the growth is 78.9%.

As to `CCCCNC(=O)Oc1ccc(/C(=C(/CC)Cc2ccccc2)c2ccc(OCCN3CCCCCC3)cc2)cc1`, the growth is 85.4%.

Regarding `COc1ccc2[nH]cc(C(c3cc(F)cc(F)c3)c3c[nH]c4ccc(OC)cc34)c2c1`, the growth was 70.3%.

For the molecule `Oc1c(Cl)cc(Cl)cc1/C=N/Nc1nnc(N/N=C/c2cc(Cl)cc(Cl)c2O)c2ccccc12`, the growth is 21%.

With `CCC(C)N(c1ccc(Cl)cc1)c1nc(-c2ccc(Br)cc2)cs1` (stereo not given), the growth was 91.4%.

For `COc1ccc2nc(NC(=O)CSc3nnc4n3S(=O)(=O)c3ccccc3N4C)sc2c1`, the growth was 102%.

Turning to `C#CCOc1cccc(Nc2ncnc3ccc(NC(=O)CCl)cc23)c1`, the growth was -18.8% (active).

Consider `Brc1c2c(c(Br)c3ccccc13)CCCC2`, for which the growth is 99.6%.

`CCOC(=O)/C=C1\S/C(=N\Nc2cc(=O)[nH]c3ccc(Cl)cc23)N(c2ccccc2)C1=O`: the growth was 98.6%.

For the molecule `COc1ccc2cc(C(=O)c3coc4ccc(O)cc34)ccc2c1`, the growth was 95.8%.

For the molecule `COc1ccc(-c2cn(-c3cc(OC)c(OC)c(OC)c3)c(=O)n2C(C)=O)cc1`, the growth is 99.6%.

Regarding `CN1CCN(c2ccc(NC(=O)c3nc4ccc5[nH]ncc5c4c4c3CCCC4)cc2C(F)(F)F)CC1`, the growth is 86.3%.

In the case of `Nc1ncnc2c1N=C(c1ccc3c(c1)OCO3)CC(c1ccc([N+](=O)[O-])cc1)N2` (stereo not given), the growth was 90.5%.

Regarding `COC(C(=O)[C@@H](O)[C@@H](C)O)[C@@H]1Cc2cc3cc(O[C@H]4C[C@@H](O[C@H]5C[C@@H](O)[C@H](O)C(C)O5)[C@H](O)C(C)O4)c(C)c(O)c3c(O)c2C(=O)[C@H]1O[C@H]1C[C@@H](O[C@H]2C[C@@H](O[C@H]3C[C@@H](O)[C@H](OC)C(C)O3)[C@@H](O)C(C)O2)[C@H](O)C(C)O1` (stereo not given in full), the growth is 5.34% (active).

On to `CCN(CC)CCNC(=O)c1cn2ncnc(Oc3ccc(NC(=O)Nc4ccc(Cl)c(C(F)(F)F)c4)c(F)c3)c2c1C`, for which the growth is 34.4%.

With `COc1ccc2c(O)c(/C=C3\N=Nc4ncccc43)oc2c1C[C@H]1CCNC[C@H]1F`, the growth is 9.44% (active).

For the molecule `O=C(NCCCCNC(=O)OCc1ccc2c(Cl)cc(Cl)c(O)c2n1)OCc1ccc2c(Cl)cc(Cl)c(O)c2n1`, the growth was 34.3%.

As to `Oc1c(Cl)cc(Cl)c2ccc(Cn3cc(-c4ccc(C(F)(F)F)cc4)nn3)nc12`, the growth is 96%.

For the molecule `COC(=O)c1n[nH]c2ccc3nc(-c4cn[nH]c4C(F)(F)F)c4c(c3c12)CCCC4`, the growth is 45.1%.

Consider `Nc1c(C(=O)Nc2ccccc2Cl)sc2nc3c(cc12)C(O)CCC3` (stereo not given), for which the growth was 60.2%.

Regarding `CC(O)c1cnc(/C=C2\SC(=S)N(Cc3ccccc3)C2=O)s1` (stereo not given), the growth is 87.8%.

`OCCCC1CCN(C(Cc2ccccc2)c2ccccc2)CC1` (stereo not given): the growth was 93.7%.

Turning to `CCCCCCCCCCCCCCCCCCOc1ccccc1CC(=O)NCC[N+]1(C)CCCC1`, the growth was 67.3%.

`O=C(CN1C(=O)CCC1=O)Nc1ncc(Cc2ccc(F)cc2)s1`: the growth was 102%.

Regarding `CCOP(=O)(OCC)c1nc(-c2ccccc2)oc1NCc1cccnc1`, the growth is 106%.

With `O=C1Nc2ccc(I)cc2C1=O`, the growth was 107%.

With `CSc1nc2sc3c(c2c(=O)n1-c1ccc([N+](=O)[O-])cc1)CCCCC3`, the growth is 88.8%.

Turning to `O=C1Nc2ccccc2[C@]12CC(c1ccccc1)=NN2`, the growth was 59.6%.

`S=C1CCSC(=S)N1CCCN1C(=S)CCSC1=S`: the growth is 113%.

`COc1cc(-n2cc(-c3cc(O)c(C/C=C(\C)CCC=C(C)C)c(O)c3)nn2)cc2c1O[C@]1(C)CC[C@@H](O)C(C)(C)[C@H]1C2`: the growth is 35.4%.

For the molecule `CCN1CC(=O)N(/N=C2\C(=O)Nc3ccccc32)C1=S`, the growth is 88.6%.
